Screens deposited in PubChem by National Center for Advancing Translational Sciences (NCATS).
Rows were chosen to be rich in hits. Some 2.8% of all compounds tested hit in one or more screens of this group.
IP6K1 inh – IP6K1 kinase inhibition. IP6K1 kinase, ADP-Glo luminescence, 2 h; stronger effect = lower value. hit rate 0.81% among 140,000. activity change, % (series mostly up to about 58 µM). AID 1645851; in the data active = activity change below about -25%; also: % is scaled to controls: 0 for no effect and ±100 for the full control effect
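ADP-Glo luminescence measures ADP made by human IP6K1 during a 2 h RT reaction with ATP/IP6 (mix at 1.3 mM/130 uM); top library doses 57.5 and 19.1 uM final.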
KDM5B inh – inhibitors of human KDM5B histone demethylase | Q9UGL1 | KDM5B demethylase, FDH-coupled NADH fluorescence (FDH is formaldehyde dehydrogenase) | AID 1347165 | Potency, µM (top dose mostly 57.7 µM), actives largely listed as inhibitors | hit rate 2.6% among 220,000; active = well fitted inhibition curve with a large enough effect; inconclusive = small, poorly fitted or top-dose-only effect; inactive = no such curve, though single readings can be large or run the other way; also: potency is read from the fitted curve at half-maximal effect; 0% is about no effect; nearly all actives have a fitted effect of over 70% in size
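Measured: NADH fluorescence change, 30 min, RT. System: KDM5BΔAP 200 nM final, H3K4me3 peptide, α-KG, Fe(II), ascorbate, NAD⁺ plus FDH, pH 7.5 HEPES. Compounds: titrated, 10 min pre-incubation with enzyme.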
The depositor's hits bear a star; i = inactive; ? = inconclusive; nt = not tested or not shown.

SMILES	IP6K1 inh	KDM5B inh
COc1cccc(-c2cc3c(=O)n(CCNC(=O)c4ccccc4F)ccn3n2)c1	-7.1	?
C[S+](=O)([O-])N1CC2(CCN(C(=O)CCC(=O)O)C2)Cc2ccccc21 (stereo unspecified)	-1.4	39.8µM*
O=C(CCC1CCCO1)NCC1CC1 (stereo unspecified)	nt	i
COc1ccc2[nH]cc(CCNC(=O)C3Cn4cccc4C(=O)N3Cc3cccnc3)c2c1 (stereo unspecified)	13.8	i
O=C1NC(=NC2CCCC2)C2(CCCN(Cc3ccc(F)cc3)C2)N1c1cccnc1 (stereo unspecified)	-6.4	i
CCOC(=O)C1CCCN(C(=O)c2ccc3oc(-c4cccnc4C)nc3c2)C1 (stereo unspecified)	11.1	nt
COc1ccc(C2CCCN2Cc2cccc(C)c2)cc1 (stereo unspecified)	nt	i
COc1ccccc1CNc1ncncc1-c1nc(-c2ccccc2)no1	-5.2	31.6µM*
N#CC1(NC(=O)CSc2nccn2C2CC2)CCCC1	nt	i
O=C(NCCC1=CCCCC1)c1cccnc1N1CC2CC(C1)[C@H]1CCCC(=O)N1C2 (stereo partly specified)	13.9	28.2µM*
O=C(c1ccc(C(F)(F)F)cc1)N1CCCC(C(=O)N2CCC(c3ccccc3)CC2)C1 (stereo unspecified)	-5.2	nt
CN(CCc1noc(C2CN(Cc3ccc(Cl)c(F)c3)C2)n1)S(C)(=O)=O	2.2	i
COc1cncc(-c2cn(C)c(=O)n3cc(CNc4ccccc4)nc23)c1	-5.3	i
Cc1cc(C(=O)NCCc2ccccc2)c2ccccc2n1	nt	i
N#CC1=C(N)Oc2c(oc(CO)cc2=O)C1c1cccc(Oc2ccccc2)c1 (stereo unspecified)	nt	i
O=C(N[C@H]1CO[C@H]2[C@@H]1OC[C@@H]2Nc1nccc(-c2ccc(-c3ccccc3)cc2)n1)C1CC1	-0.8	i
C=C(C)Cn1c(NCC)nc2c1c(=O)n(C)c(=O)n2C	nt	i
COCCCNC(=O)c1c(C)noc1-c1cc(OC)c(OC)c(OC)c1	23.0	31.6µM*
Cc1noc(C)c1-c1cc2cc(C(C)C)oc2c(-c2c(C)noc2C)n1	1.9	i
CCc1nc2nccc(-c3ccc(OC)cc3)n2n1	-4.2	22.4µM*
O=C(NCCc1ccccc1)C1CCCN(c2nccc(Nc3ccccc3F)n2)C1 (stereo unspecified)	8.6	nt
C#CCNC(=O)[C@@H]1Cc2cn(Cc3cc(C)on3)c3cccc(c23)[C@H](CC(C)C)N1	-12.7	31.6µM*
COc1ccc(-c2cc(-c3cnn(C)c3)cn3cncc23)cc1	-16.2	35.5µM*
CC(C)n1cc(CN2CCOCCNC(=O)CC2)c2ccccc21	7.2	?
O=C(CC1CCCC1)Nc1nc(-c2ccc3c(c2)CCO3)cs1	nt	i
SMILES	IP6K1 inh	KDM5B inh
CC1CCCC(C)N1 (stereo unspecified)	nt	i
CCN1CCN(C(=O)c2ccc3c(c2)n(Cc2cccc(F)c2)c(=O)c2ccnn23)CC1	-0.3	25.1µM*
CC(Oc1ccc(Br)cc1)C(=O)N1CCN(c2nccs2)CC1 (stereo unspecified)	nt	i
CC(C)=CC(=O)N(CC1CCOC1)C1CC1 (stereo unspecified)	nt	i
CCN(CC)C(=S)SCC(=O)NC(=O)c1ccc[nH]1	nt	i
COc1ccccc1CCC(=O)NC1CCN(c2cc(-c3ccccc3)[nH]n2)CC1	31.8	i
CC(C)c1nc2c(c(-c3ccc(O)cc3)n1)CCN(C(=O)C(C)(C)C)CC2	8.8	nt
Cc1cccc(-n2nc(-c3c(C)nc4scc(CC(=O)NC(C)C)n4c3=O)cc2C)c1	27.6	?
O=C(NC[C@H]1O[C@@H](CC(=O)N2CCN(c3ccccn3)CC2)[C@H](O)[C@@H]1O)Nc1cccc(F)c1	-3.9	?
CCc1nnc(NC(=O)c2cc(=O)[nH]c3ccccc23)s1	nt	i
Oc1ccccc1CN1CCC[C@H]1c1nc(-c2ccc(N3CCOCC3)nc2)no1	0.9	35.5µM*
COCCNC(=O)C1(C)CCc2cnc(Nc3cccc(OC)c3)nc21 (stereo unspecified)	-10.9	i
O=S(=O)(c1ccccc1)c1nc(-c2cccs2)oc1N1CCOCC1	nt	i
COc1ccc(-c2ccc3nnc(CNC(=O)c4ccco4)n3n2)cc1	5.6	31.6µM*
C[S+](=O)([O-])NC1CCN(Cc2cccc(-c3ccc(F)c(F)c3)c2)CC1	17.1	nt
COCC(=O)N[C@H]1CCN(C(=O)COC)[C@H](C(=O)N[C@H](Cc2c[nH]c3ccccc23)C(=O)OC)C1	-5.5	22.4µM*
CC(C)(C)c1ccc(C(=O)Oc2ccc(/C=N/O)cc2)cc1	nt	i
O=C(Nc1ccc(F)c(Cl)c1)c1ccccc1OCC1CCCO1 (stereo unspecified)	nt	i
CNC(=O)c1cc(-c2ccc(N3CCOCC3)cc2)cc2c1OCCN2Cc1cccnc1	-8.1	i
COCCNc1nc2c(S(=O)(=O)c3ccc(C)c(C)c3)nnn2c2ccc(Cl)cc12	22.6	i
O=C(c1ccoc1)N1CCCCCC1c1nc(C2CC2)no1 (stereo unspecified)	-2.0	nt
COc1ccccc1-c1cnc(NC(=O)c2cnccn2)c2c1CCO2	15.3	35.5µM*
Cc1ccsc1C(=O)NCc1nnc2ccc(-c3ccc(Cl)cc3)nn12	7.0	31.6µM*
CCc1n[nH]c(CC2CCN(C(=O)c3ccccc3)CC2)n1	-15.9	22.4µM*
COc1ccc(-c2nn(-c3ccc(C)cc3C)c(OC(C)=O)c2-c2ccc(NC(C)=O)cc2)c(OC)c1	0.6	31.6µM*
SMILES	IP6K1 inh	KDM5B inh
COc1ccc(-c2nc(-c3ccccc3)nc3c2CN(C(=O)N(C)C)CC3)cc1	2.7	?
CS(=O)(=O)c1cccc(C(=O)N2CCN(CCc3ccccc3)CC2)c1	nt	i
C[Si](C)(C)CN1CCN(CC(=O)Nc2ccccc2Cl)CC1	nt	i
Cc1ccc(CN2CCCCCCNC(=O)[C@@H]3C[C@@H](C(=O)N4CCN(c5ccccn5)CC4)C[C@@H]32)o1	-5.3	20µM*
O=C(COc1ccccc1)N1CCC(N2CC3CC(C2)[C@H]2CCCC(=O)N2C3)CC1 (stereo partly specified)	33.3	22.4µM*
O=C1COc2ccc(-c3ccncc3)nc2CN1CCOc1ccccc1	-4.4	i
Cc1cc(NCc2cncn2CC(C)C)n2nc(C)cc2n1	6.8	?
Clc1ccccc1N1CCN(Cc2nnc(-c3ccc(Br)s3)o2)CC1	nt	i
O=C(Nc1cccc(Cl)c1)c1cc2n(n1)CC(c1ccc3c(c1)OCO3)OC2 (stereo unspecified)	-6.4	25.1µM*
COc1ccc(-c2ccnc(N[C@H]3CO[C@H]4[C@@H]3OC[C@@H]4NC(=O)Nc3cccc(C(F)(F)F)c3)n2)cc1	-13.0	?
Cc1ccc(-c2c(C(=O)NCc3cccc(C(F)(F)F)c3)nc3sccn23)cc1	2.4	nt
COc1cccc(CNC(=O)c2c(C)noc2-c2cccs2)c1	-6.6	?
COC(=O)[C@@H]1Cc2c([nH]c3ccccc23)[C@H]2C[C@@H](NC(C)C)C[C@@H](c3ccccc3)N21	-2.7	11.2µM*
CCOC(=O)[C@@H]1CN(C(=O)c2ccno2)[C@H]2c3ccccc3O[C@@H]12	15.6	nt
Cc1noc(-c2cccn3c(CNC(=O)c4cc(F)cc(F)c4)nnc23)n1	-0.4	?
Nc1ccc(C(=O)c2ccc(Cl)cc2)cc1	nt	i
O=C(Nc1ccc(F)cc1)c1nc2sccn2c1-c1cccc(C(F)(F)F)c1	4.7	nt
